Assay [1] addresses Lysosomal acid glucosylceramidase (Homo sapiens) (UniProt P04062). Description: Glucocerebrosidase-p2 (AID 348; in the data active = potency below about 10 µM; also: potency is read from the fitted curve at half-maximal effect). The following applies: purified GBA, blue fluorogenic substrate, 40 min. Summed up:
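Compounds titrated from 0.6 nM upwards against 0.2 nM enzyme in pH 5.9 citric acid/KH2PO4, taurocholate, tween-20; blue fluorogenic substrate 80 uM, 40 min room temperature, stopped and read Ex 365/Em 440 for AC50.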

The nature of assay [2]: AP1 Signaling Pathway (AID 357; active = well fitted curve in either direction with a large enough effect, not every such curve was filed as active;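 also: ME-180 reporter cells stimulated with EGF at its EC50 level; % is scaled to controls: 0 for no effect and ±100 for the full control effect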). The following applies: ME-180 AP-1-bla reporter, EGF-induced, beta-lactamase ratio, 5 h; at 7.69 µM (top of the series) unless noted. Summed up:
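Beta-lactamase reporter under AP-1 response element, ME-180 background. Stimulus: EC50 EGF. Compound exposure 5 h, 37 °C. Detection: CCF4, 2.5 h RT, 460/530 nm. Values: AC50 from titration.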

Assay [3] has as its target Cytochrome P450 1A2 (Homo sapiens) (UniProt P05177). Description: p450-cyp1a2 (AID 410; calls by dose curve; also: potency is read from the fitted curve at half-maximal effect). The following applies: recombinant CYP1A2, luciferin-ME demethylation, luminescence; series mostly up to 57 µM. The essentials:
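Human CYP1A2 (20nM) demethylated Luciferin-ME at its Km (100uM) in 100mM KPO4. After 10 min compound preincubation, NADPH regeneration ran the reaction 60 min at room temperature. Luciferin was read by luminescence, normalized to 57 uM furafylline.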

Assay [4] can be described thus: NFAT Signaling Pathway (AID 444; active = well fitted curve in either direction with a large enough effect, not every such curve was filed as active;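 also: carbachol stimulus at about its EC50 of 1 µM final; % is scaled to controls: 0 for no effect and ±100 for the full control effect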). Conditions: Jurkat NFAT-bla M1, carbachol, beta-lactamase ratio, 5 h; at 7.69 µM (top of the series) unless noted. The essentials: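 Jurkat cells carrying an NFAT-driven β-lactamase reporter and co-transfected muscarinic M1 receptor were treated with compound plus carbachol (1 uM final, an EC50 level) for 5 h at 37 °C. CCF4 loading followed for 1 h at RT; 460/530 nm ratio gave %activity.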

Assay [5] can be described thus: Stat Signaling Pathway (AID 446; active = well fitted curve in either direction with a large enough effect, not every such curve was filed as active;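 also: ME-180 cervical cancer cells given 40 pM IL-6 alongside compound; SIE-controlled beta-lactamase reporter measured as 460/530 nm FRET emission ratio; % is scaled to controls: 0 for no effect and ±100 for the full control effect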). Conditions: ME-180 (cervical carcinoma) SIE beta-lactamase reporter, IL-6 stimulated, 5 h; at 7.69 µM (top of the series) unless noted. The essentials:
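ME-180 SIE-bla cells; overnight plating; cpd + IL-6 40 pM, 5 h, 37 C; LiveBLAzer 2.5 h RT; 460/530 nm emission ratio. Normalized to 300 pM IL-6 and 125 nM JAK inhibitor controls.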

Assay [6] deals with Glucocorticoid receptor (Homo sapiens) (UniProt P04150). Description: GR-GFP Redistribution (AID 450;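 active = compounds whose dose series gives a full or clear partial fitted curve of increased nuclear translocation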; also: potency is read from the fitted curve at half-maximal effect). Conditions: U2OS GR-GFP nuclear translocation, laser cytometry, 2 h.
Assay [7] shares this target. Description: GR-EFC Redistribution (AID 451; calls by dose curve; also: potency is read from the fitted curve at half-maximal effect). The following applies: CHO-K1 GR-EFC translocation, beta-gal luminescence, 2 h. Summed up: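 CHO-K1 cells stably expressing nuclear-localized β-gal enzyme acceptor and GR fused C-terminally to the enzyme donor fragment; ligand-driven nuclear translocation restores β-gal by complementation. Compounds titrated up to 46 uM final, 2 h at 37 °C; luminescence read.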

Assay [8] deals with Mitogen-activated protein kinase 10 (Mus musculus) (UniProt Q61831). Description: JNK3 AlphaScreen Assay (AID 530; active = well fitted curve in either direction with a large enough effect, not every such curve was filed as active;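 also: kinase came from lysate of stimulated human HepG2 cells; % is scaled to controls: 0 for no effect and ±100 for the full control effect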). The following applies: JNK3 lysate, c-Jun phosphorylation; series mostly up to 57.1 µM. Summed up: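 JNK3 came from HepG2 lysates pre-activated with IL-1beta and TNF-alpha and phosphorylated biotinylated GST-cJun (1-79) at 10 uM ATP, pH 7.6, room temperature. Compounds were titrated. AlphaScreen signal used anti-phospho-cJun (Ser73) antibody.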
A general note: Alpha assays give light when donor and acceptor beads are brought close together.

Assay [9] addresses 3',5'-cyclic-AMP phosphodiesterase 4B (Homo sapiens) (UniProt Q07343). Description: qHTS Assay for Inhibitors of PDE-IV (AID 607; active = well fitted activation curve with a large enough effect in the main read-out, with a control signal flat, not every such curve was filed as active; also: % of control where 0% means no effect). Conditions: HEK293 ACTOne CNG channel cells, membrane potential fluorescence; series mostly up to 22.9 µM. Summed up: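 ACTOne HEK293 cells carry a modified cAMP-gated CNG channel and express endogenous PDE4; plated 1000 cells/well, compounds up to 22.9 uM final. Membrane-potential dye fluorescence (ex 535/em 590) was read; parental cells received 10 uM forskolin + 100 uM RO 20-1724.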
A general note: Quantitative high-throughput screening tests each substance at several concentrations.

The target in assay [10] is Cytochrome P450 2C19 (Homo sapiens) (UniProt P33261). Description: qHTS Assay for Inhibitors and Substrates of Cytochrome P450 2C19 (AID 899). Also: potency is read from the fitted curve at half-maximal effect; nearly all actives have a fitted effect of over 60% in size. The following applies: recombinant CYP2C19, luciferin-H EGE luminescence; series mostly up to 57.1 µM. The essentials: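 NADPH-dependent conversion of Luciferin-H EGE (10uM, at KM) by 5nM enzyme in 50mM KPO4, 60 min at 37C following 10 min compound preincubation. Stopped with luciferin detection buffer; luminescence read after 20 min.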

Assay [11] can be described thus: Confirmation and Secondary Assay for Modulators of Hemoglobin Beta Chain Splicing at IVS2 654 locus (AID 910).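 Also: per-well total GFP intensity by laser scanning cytometry after 2-day treatment; % of control where 0% means no effect.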 Conditions: HeLa EGFP-654 splicing reporter, GFP fluorescence, 48 h; series mostly up to 38.3 µM. The essentials: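 HeLa cells stably carrying EGFP interrupted by mutant beta-globin IVS2-654 intron (CMV-driven) were treated with compound for 2 days at 37C; corrected splicing was scored as total peak GFP intensity per well (488 nm excitation, 500-520 nm emission).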

Assay [12] in a line: Confirmation and Secondary Assay for Modulators of Hemoglobin Beta Chain Splicing at IVS2 705 locus (AID 930).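 Also: HeLa cells stably expressing the EGFP-705 splicing reporter; % of control where 0% means no effect.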 Conditions: HeLa EGFP-705 splicing reporter, GFP fluorescence, 48 h; series mostly up to 38.3 µM. Summed up: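 Restored EGFP fluorescence after 2-day compound exposure reports splicing correction in IVS2-705 EGFP reporter HeLa cells; positive control was 500 nM splice-blocking PNA oligo. Signal measured as well total peak GFP intensity (488 nm excitation).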

The nature of assay [13]: qHTS Assay for Lipid Storage Modulators (AID 1519; calls by dose curve). The following applies: Drosophila S3 cells, BODIPY lipid droplet/cell ratio, laser cytometry, cells loaded with oleic acid; for activity change, negative = inhibition: at 57.5 µM (top of the series). Summed up: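 Cells seeded at 5,000 per well were treated with compounds over a concentration series and loaded with oleic acid (400 uM, as added). Lipid droplet fluorescence (488 nm excitation, 500-530 nm channel) was read by laser-scanning cytometry and normalized to 20 uM Triacsin C.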

The target of assay [14] is Ubiquitin carboxyl-terminal hydrolase 1 (Homo sapiens) (UniProt O94782). Description: Inhibitors of USP1/UAF1: Pilot qHTS (AID 504865).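 Also: rhodamine fluorescence freed from ubiquitin-rhodamine substrate followed over time; top concentration of the series differs between compounds; % is scaled to controls: 0 for no effect and ±100 for the full control effect; nearly all actives have a fitted effect of over 35% in size.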 The following applies: purified USP1/UAF1, Ub-rhodamine cleavage fluorescence; series mostly up to 54.9 µM. The essentials: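 Kinetic fluorescence assay: 1nM USP1/UAF1, 15 min compound preincubation, then 150nM Ub-Rho; 480/540 nm.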
Assay [15] can be described thus: Primary qHTS for small molecule stabilizers of the endoplasmic reticulum resident proteome: Secreted ER Calcium Modulated Protein (SERCaMP) assay (AID 1508630). Also: % is scaled to controls: 0 for no effect and ±100 for the full control effect. The following applies: SH-SY5Y GLuc-SERCaMP (Gaussia luciferase released on ER calcium loss) secretion, thapsigargin, luminescence; series mostly up to 38.4 µM. Summed up: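 GLuc-SERCaMP-expressing SH-SY5Y cells, pretreated 16 h with compound, are challenged with thapsigargin to empty ER calcium stores; after 4 h, coelenterazine is added directly to the medium and luminescence is imaged.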

Assay [16] deals with Cytochrome P450 3A4 (Homo sapiens) (UniProt P08684). Description: qHTS Assay for Inhibitors and Substrates of Cytochrome P450 3A4 (AID 884). Also: nearly all actives have a fitted effect of over 50% in size. Also: potency is read from the fitted curve at half-maximal effect. The following applies: recombinant CYP3A4, Luciferin-PPXE luminescence; series mostly up to 57.1 µM. The essentials:
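20 nM human CYP3A4 with 25 uM Luciferin-PPXE (at KM) in 200 mM KPO4, preincubated 10 min with compound; NADPH regeneration started a 60 min RT reaction. Luciferin detected by luminescence, normalized to 57 uM ketoconazole as full inhibition.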

Assay [17] has the same target. Description: qHTS Assay for Activators of Cytochrome P450 3A4 (AID 885). Also: nearly all actives have a fitted effect of over 65% in size. The following applies: recombinant CYP3A4, Luciferin-PPXE luminescence, 60 min; series mostly up to 57.1 µM. Summed up:
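20nM CYP3A4 + 25uM Luciferin-PPXE (=KM), 200mM KPO4; cpd 10 min RT; NADPH regen, 60 min RT; stop w/ detection buffer, 20 min; luminescence. Normalized to 57 uM ketoconazole.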

Where [18] appears, read: measured here: cell count channel max response.
The mark [19] stands for this setting: measured here: lipid channel max response.

Records with an inconclusive call do not appear. Calls of active or inactive are those of the source. Unless noted, calls follow the shape of the dose curve; as a rule, active = well fitted curve in the direction sought with a large enough effect; inconclusive = small, poorly fitted or top-dose-only effect, or another doubt; inactive = no such curve, though single readings can be large; an effect the other way counts as inactive or inconclusive.

Sequence of Cytochrome P450 3A4 (Homo sapiens) (P08684 whole entry, looked up): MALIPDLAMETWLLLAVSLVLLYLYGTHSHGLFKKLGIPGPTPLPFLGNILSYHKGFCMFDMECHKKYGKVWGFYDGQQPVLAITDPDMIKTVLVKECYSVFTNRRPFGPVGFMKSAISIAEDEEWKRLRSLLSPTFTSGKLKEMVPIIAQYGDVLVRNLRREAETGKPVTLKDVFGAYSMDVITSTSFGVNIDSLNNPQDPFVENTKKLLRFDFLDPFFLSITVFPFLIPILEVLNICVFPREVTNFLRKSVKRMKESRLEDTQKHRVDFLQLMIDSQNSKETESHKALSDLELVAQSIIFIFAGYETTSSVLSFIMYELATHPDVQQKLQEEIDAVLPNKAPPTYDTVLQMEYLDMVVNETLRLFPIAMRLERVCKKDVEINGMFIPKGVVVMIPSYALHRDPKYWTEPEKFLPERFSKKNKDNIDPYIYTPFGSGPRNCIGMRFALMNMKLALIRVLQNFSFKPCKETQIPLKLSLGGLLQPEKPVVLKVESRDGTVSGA
Sequence of Cytochrome P450 1A2 (Homo sapiens) (P05177 whole entry, looked up): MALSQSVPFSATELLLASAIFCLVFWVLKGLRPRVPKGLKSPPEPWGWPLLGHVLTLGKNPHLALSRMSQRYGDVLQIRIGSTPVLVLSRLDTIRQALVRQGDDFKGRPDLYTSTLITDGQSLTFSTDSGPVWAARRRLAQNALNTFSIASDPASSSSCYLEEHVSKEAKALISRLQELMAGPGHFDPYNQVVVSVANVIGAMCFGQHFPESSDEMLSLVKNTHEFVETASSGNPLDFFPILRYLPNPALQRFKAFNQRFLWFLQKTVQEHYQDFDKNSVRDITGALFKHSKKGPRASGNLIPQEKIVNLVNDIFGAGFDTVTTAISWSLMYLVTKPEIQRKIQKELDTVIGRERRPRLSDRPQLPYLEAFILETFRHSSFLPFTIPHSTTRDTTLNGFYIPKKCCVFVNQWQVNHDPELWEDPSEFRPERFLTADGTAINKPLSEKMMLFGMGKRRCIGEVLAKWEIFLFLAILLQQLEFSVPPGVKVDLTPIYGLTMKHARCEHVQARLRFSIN
Sequence of Glucocorticoid receptor (Homo sapiens) (P04150 whole entry, looked up, the tested form may be a part): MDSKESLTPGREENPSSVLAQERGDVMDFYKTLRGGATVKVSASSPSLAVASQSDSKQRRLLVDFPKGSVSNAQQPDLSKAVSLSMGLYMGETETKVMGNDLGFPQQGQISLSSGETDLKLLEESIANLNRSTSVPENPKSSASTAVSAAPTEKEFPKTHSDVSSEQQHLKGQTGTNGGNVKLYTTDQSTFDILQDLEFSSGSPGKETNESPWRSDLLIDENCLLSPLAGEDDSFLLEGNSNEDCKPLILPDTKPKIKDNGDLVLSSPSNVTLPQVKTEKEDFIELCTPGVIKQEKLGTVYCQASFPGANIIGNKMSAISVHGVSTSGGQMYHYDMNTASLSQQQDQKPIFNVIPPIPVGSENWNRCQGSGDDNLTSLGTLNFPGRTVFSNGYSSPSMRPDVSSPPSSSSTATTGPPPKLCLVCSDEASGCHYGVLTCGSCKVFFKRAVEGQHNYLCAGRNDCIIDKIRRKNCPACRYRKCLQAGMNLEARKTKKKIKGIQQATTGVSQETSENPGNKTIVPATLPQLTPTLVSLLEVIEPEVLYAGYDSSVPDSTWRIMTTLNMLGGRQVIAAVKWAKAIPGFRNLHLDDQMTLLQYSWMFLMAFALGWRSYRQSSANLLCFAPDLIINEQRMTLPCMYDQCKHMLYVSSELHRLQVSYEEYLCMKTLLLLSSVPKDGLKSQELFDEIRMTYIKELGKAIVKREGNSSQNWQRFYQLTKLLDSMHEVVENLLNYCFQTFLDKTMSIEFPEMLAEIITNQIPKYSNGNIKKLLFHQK
Sequence of Lysosomal acid glucosylceramidase (Homo sapiens) (P04062 whole entry, looked up): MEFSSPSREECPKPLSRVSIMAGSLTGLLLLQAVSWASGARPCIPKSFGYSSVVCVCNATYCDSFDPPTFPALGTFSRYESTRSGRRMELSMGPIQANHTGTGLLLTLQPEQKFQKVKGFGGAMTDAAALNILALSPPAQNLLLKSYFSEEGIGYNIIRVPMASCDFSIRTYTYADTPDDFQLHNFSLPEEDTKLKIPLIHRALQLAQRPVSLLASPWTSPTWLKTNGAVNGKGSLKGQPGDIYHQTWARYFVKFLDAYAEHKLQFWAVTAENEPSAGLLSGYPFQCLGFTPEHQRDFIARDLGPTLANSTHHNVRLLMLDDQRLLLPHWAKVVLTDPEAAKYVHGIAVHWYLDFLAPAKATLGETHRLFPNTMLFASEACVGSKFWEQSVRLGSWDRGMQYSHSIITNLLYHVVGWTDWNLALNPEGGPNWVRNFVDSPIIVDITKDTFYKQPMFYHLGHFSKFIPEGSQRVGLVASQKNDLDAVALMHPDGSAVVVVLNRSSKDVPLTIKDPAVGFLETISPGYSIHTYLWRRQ
Sequence of Cytochrome P450 2C19 (Homo sapiens) (P33261 whole entry, looked up): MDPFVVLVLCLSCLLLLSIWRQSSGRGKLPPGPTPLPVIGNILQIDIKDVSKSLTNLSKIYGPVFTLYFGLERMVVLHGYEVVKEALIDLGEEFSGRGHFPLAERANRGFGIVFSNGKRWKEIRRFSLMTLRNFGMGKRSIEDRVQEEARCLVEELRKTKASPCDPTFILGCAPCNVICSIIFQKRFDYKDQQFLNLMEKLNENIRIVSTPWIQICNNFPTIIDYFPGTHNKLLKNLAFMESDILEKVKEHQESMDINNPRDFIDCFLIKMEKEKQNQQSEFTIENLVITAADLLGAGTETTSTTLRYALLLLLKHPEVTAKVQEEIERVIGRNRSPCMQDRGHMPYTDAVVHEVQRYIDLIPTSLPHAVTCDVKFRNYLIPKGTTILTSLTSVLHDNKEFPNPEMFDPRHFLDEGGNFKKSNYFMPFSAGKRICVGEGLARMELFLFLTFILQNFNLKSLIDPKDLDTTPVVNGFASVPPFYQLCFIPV
Sequence of 3',5'-cyclic-AMP phosphodiesterase 4B (Homo sapiens) (Q07343 whole entry, looked up): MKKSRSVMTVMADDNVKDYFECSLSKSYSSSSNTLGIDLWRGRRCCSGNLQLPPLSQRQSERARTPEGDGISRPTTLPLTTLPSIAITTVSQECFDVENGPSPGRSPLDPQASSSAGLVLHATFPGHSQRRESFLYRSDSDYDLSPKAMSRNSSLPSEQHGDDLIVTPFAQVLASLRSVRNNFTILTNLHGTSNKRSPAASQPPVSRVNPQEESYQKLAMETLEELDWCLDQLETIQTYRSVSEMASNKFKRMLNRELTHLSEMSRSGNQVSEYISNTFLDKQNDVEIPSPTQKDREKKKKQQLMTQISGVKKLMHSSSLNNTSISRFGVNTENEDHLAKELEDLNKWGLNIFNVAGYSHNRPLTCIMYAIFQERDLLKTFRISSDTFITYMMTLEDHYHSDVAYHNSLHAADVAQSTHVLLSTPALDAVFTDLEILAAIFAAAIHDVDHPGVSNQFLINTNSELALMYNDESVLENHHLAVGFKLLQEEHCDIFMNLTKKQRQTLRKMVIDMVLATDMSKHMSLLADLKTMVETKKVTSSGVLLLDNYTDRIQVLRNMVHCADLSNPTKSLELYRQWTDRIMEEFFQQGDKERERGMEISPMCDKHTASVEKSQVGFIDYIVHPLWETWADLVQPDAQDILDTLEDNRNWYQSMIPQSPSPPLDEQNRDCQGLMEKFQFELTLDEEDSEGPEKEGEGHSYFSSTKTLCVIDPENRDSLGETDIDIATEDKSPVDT
Sequence of Ubiquitin carboxyl-terminal hydrolase 1 (Homo sapiens) (O94782 whole entry, looked up): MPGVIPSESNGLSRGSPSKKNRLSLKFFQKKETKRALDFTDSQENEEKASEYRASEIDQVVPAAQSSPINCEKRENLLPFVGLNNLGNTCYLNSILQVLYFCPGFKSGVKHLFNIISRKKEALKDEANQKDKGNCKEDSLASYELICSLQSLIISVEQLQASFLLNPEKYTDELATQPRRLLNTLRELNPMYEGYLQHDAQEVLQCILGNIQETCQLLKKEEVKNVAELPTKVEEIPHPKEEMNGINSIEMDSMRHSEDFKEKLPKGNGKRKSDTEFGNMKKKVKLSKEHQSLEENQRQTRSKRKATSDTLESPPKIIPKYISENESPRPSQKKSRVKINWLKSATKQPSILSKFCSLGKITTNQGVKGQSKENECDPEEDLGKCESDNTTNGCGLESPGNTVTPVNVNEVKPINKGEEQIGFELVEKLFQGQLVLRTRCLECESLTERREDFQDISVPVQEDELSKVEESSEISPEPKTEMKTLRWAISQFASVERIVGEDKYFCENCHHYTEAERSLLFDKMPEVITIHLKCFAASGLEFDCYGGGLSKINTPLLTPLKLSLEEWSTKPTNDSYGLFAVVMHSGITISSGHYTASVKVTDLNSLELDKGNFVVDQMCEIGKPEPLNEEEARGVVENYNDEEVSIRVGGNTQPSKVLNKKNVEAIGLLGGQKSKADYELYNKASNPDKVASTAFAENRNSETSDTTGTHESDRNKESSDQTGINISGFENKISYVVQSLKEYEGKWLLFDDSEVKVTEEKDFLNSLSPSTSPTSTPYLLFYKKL

Turning to `COCCNc1cc(-c2ccccc2C(F)(F)F)ncn1`, the Potency in assay [1] was > 11.4 µM (inactive); in assay [3], 15.8 µM (active); in assay [6], > 46 µM (inactive); in [7], > 46 µM (inactive); in assay [10] it was 7.94 µM (active). For the same compound, the activity change, negative = inhibition in assay [2] was 1.05% (inactive); in [4], 1.43% (inactive); in [13], 7.86% (inactive). Further, in [5], the activity, negative = inhibition was 11% (inactive). For the same compound, the outcome in assay [8], in assay [11] and in [12] was inactive. The Potency entry in assay [9], in [14] and in assay [15] was “inactive” in each case. Besides, the figures for the max response in assay [13] (setting [18]) and in assay [13] (setting [19]) were 16.6% and 25.3%, respectively.

For the compound `COc1ccc2[nH]cc(CCNc3ncncc3-c3ccc(N(C)C)cc3)c2c1`, the Potency is > 11.4 µM (inactive) in [1]; 0.251 µM (active) in [3]; > 46 µM (inactive) in assay [6]; > 46 µM (inactive) in assay [7]; 0.501 µM (active) in [16]; 1.58 µM (active) in assay [10]. Also, the activity change, negative = inhibition was -27.6% (inactive) in assay [2], 4.01% (inactive) in [4] and 5.88% (inactive) in assay [13]. The activity, negative = inhibition in [5] is -7.73% (inactive). Further, the Potency result in assay [17], in [14] and in [15] was “inactive” each time. Besides, the compound was called inactive in assay [11] and in assay [12]. Also, the figures for the max response in assay [13] (setting [18]) and in [13] (setting [19]) were 5.01% and 11%, respectively.

On to `Cn1c(=O)c(-c2cc(F)cc(F)c2)nc2cnc(Oc3ccccc3)nc21`, for which the Potency in assay [1] was > 11.4 µM (inactive); in [3], 2 µM (active); in assay [6], > 9.22 µM (inactive); in [7], > 46 µM (inactive). Further, the activity change, negative = inhibition in [2] is -7.91% (inactive); in [4], 3.31% (inactive); in [13] it was -4.93% (inactive). Moreover, the activity, negative = inhibition in [5] was 0.814% (inactive). Further, in [8], the call was inactive. In addition, the Potency entry in assay [9], in [16] and in [15] was “inactive” throughout. For the same compound, the max response in [13] (setting [18]) turned out to be 21.4%; in [13] (setting [19]), 16.5%.
